Laboratory results as given in the supplement of paper PMC8975748.
Counter-ions that a name gives are not always drawn.

Tested on: Saccharomyces cerevisiae BY4741 SeMeCo community
Assay: z-score of subpopulation abundance vs DMSO median, subpopulation auxotrophic for LUM; higher = larger share of this subpopulation than in DMSO controls
Details: 10 µM; 24 h; SM minimal medium; subpopulation (auxotrophy): LUM
Description: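 Fluorescent four-plasmid SeMeCo (self-establishing metabolically cooperating S. cerevisiae BY4741 community; plasmids pH-mRuby2, pL-mWasabi, pU-eCFP, pM-TagRFP657) was grown 24 h in minimal SM medium with each Selleck FDA-approved drug at 10 µM in 384-well plates. Cells were fixed and imaged by high-content confocal microscopy. For each auxotrophic subpopulation (and the prototroph), a z-score gives the deviation from the DMSO vehicle-control population median.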

Row | SMILES | z-score of subpopulation abundance
1 | CONC(=O)Nc1ccc(-c2sc3c(c2CN(C)C)c(=O)n(-c2ccc(OC)nn2)c(=O)n3Cc2c(F)cccc2F)cc1 [Relugolix] | 0.11
2 | Cc1c(Cl)cccc1Nc1ccccc1C(=O)O [Tolfenamic Acid] | -1.95
3 | CCCCCOc1ccccc1/C(=C\SC)n1ccnc1 [Neticonazole Hydrochloride] | 3.33
4 | C(=C\c1ccccc1)/CN1CCN(C(c2ccccc2)c2ccccc2)CC1 [Cinnarizine] | 0.8
5 | COc1ccc2[nH]c([S+]([O-])Cc3ncc(C)c(OC)c3C)nc2c1 (stereo not given) [Omeprazole Sodium] | -0.98
6 | Cc1cc(NS(=O)(=O)c2ccc(N)cc2)no1 [Sulfamethoxazole sodium] | -0.34
7 | CO/N=C(\C(=O)N[C@@H]1C(=O)N2C(C(=O)O)=C(CSc3nc(C)c(CC(=O)O)s3)CS[C@H]12)c1csc(N)n1 [Cefodizime Sodium] | -0.74
8 | CC/C(=C(\c1ccccc1)c1ccc(OCCN(C)C)cc1)c1ccccc1 [Tamoxifen Citrate] | 0.58
9 | CN1C(C(=O)Nc2ccccn2)=C(O)c2ccccc2S1(=O)=O [Piroxicam] | -1.33
10 | COc1ccc2c3c1O[C@H]1C[C@@H](O)C=C[C@@]31CCN(C)C2 [Galanthamine HBr] | -0.14
11 | CCCCOc1cc(C(=O)NCCN(CC)CC)c2ccccc2n1 [Dibucaine HCl] | -0.54
12 | C#C[C@]1(O)CC[C@H]2[C@@H]3CCc4cc(OC)ccc4[C@H]3CC[C@@]21C [Mestranol] | -0.31
13 | CCCCOc1cc(C(=O)OCCN(CC)CC)ccc1N [Oxybuprocaine HCl] | 0.25
14 | COc1ccc(C[C@H](N)C(=O)N[C@H]2[C@@H](O)[C@H](n3cnc4c(N(C)C)ncnc43)O[C@@H]2CO)cc1 [Puromycin 2HCl] | -0.39
15 | O=C(CCCN1CCN(c2ccccn2)CC1)c1ccc(F)cc1 [Azaperone] | 0.38
16 | CC1(C)S[C@@H]2[C@H](NC(=O)[C@H](N)c3ccccc3)C(=O)N2[C@H]1C(=O)O [Ampicillin sodium] | -0.14
17 | COc1c(N2C[C@@H]3CCCN[C@@H]3C2)c(F)cc2c(=O)c(C(=O)O)cn(C3CC3)c12 [Moxifloxacin HCl] | 0.77
18 | O=C(Cn1cnnn1)N[C@@H]1C(=O)N2C(C(=O)O)=C(CSc3nncs3)CS[C@H]12 [Ceftezole] | 0.28
19 | NCC[C@H](O)C(=O)N[C@@H]1C[C@H](N)[C@@H](O[C@H]2O[C@H](CN)[C@@H](O)[C@H](O)[C@H]2O)[C@H](O)[C@H]1O[C@H]1O[C@H](CO)[C@@H](O)[C@H](N)[C@H]1O [Amikacin disulfate] | -0.03
20 | O=C(O)Cc1ccccc1Nc1c(Cl)cccc1Cl [Diclofenac acid] | -0.28

Row | SMILES | z-score of subpopulation abundance
21 | CC[C@@H]1/C=C(\C)C[C@H](C)C[C@H](OC)[C@H]2O[C@@](O)(C(=O)C(=O)N3CCCC[C@H]3C(=O)O[C@H](/C(C)=C/[C@@H]3CC[C@@H](O)[C@H](OC)C3)[C@H](C)[C@@H](O)CC1=O)[C@H](C)C[C@@H]2OC [Ascomycin (FK520)] | 2.23
22 | CCCCCCCCOc1ccccc1C(=O)Nc1ccc(C(=O)OCC[N+](C)(CC)CC)cc1 [Otilonium Bromide] | 2.14
23 | CCCc1nn(C)c2c(=O)[nH]c(-c3cc(S(=O)(=O)N4CCN(C)CC4)ccc3OCC)nc12 [Sildenafil] | -0.21
24 | CO[C@@]1(NC(=O)Cc2cccs2)C(=O)N2C(C(=O)O)=C(COC(N)=O)CS[C@@H]21 [Cefoxitin sodium] | -0.95
25 | C[C@]12CC[C@@H]3c4ccc(O)cc4CC[C@H]3[C@@H]1CCC2=O [Estrone] | -0.12
26 | C[C@H]1c2cccc(O)c2C(O)=C2C(=O)[C@]3(O)C(O)=C(C(N)=O)C(=O)[C@@H](N(C)C)[C@@H]3[C@@H](O)[C@@H]21 [Doxycycline monohydrate] | 0.2
27 | O=C1C(CC[S+]([O-])c2ccccc2)C(=O)N(c2ccccc2)N1c1ccccc1 (racemic) [(+/-)-Sulfinpyrazone] | 0.05
28 | Cc1nc2n(c(=O)c1CCN1CCC(c3noc4cc(F)ccc34)CC1)CCCC2O (stereo not given) [Paliperidone] | -1.04
29 | CCC(=O)Oc1ccc2c(c1)CCC1C2CCC2(C)C(OC(=O)CC)CCC12 (stereo not drawn) [Estradiol dipropionate(17-Beta-Estradiol-3,17-Dipropionate)] | -0.6
30 | CN1CCN2c3ncccc3Cc3ccccc3C2C1 (stereo not given) [Mirtazapine] | -0.74
31 | CCCCCCCCCC(=O)N[C@@H](Cc1c[nH]c2ccccc12)C(=O)N[C@H](CC(N)=O)C(=O)N[C@@H](CC(=O)O)C(=O)N[C@@H]1C(=O)NCC(=O)N[C@@H](CCCN)C(=O)N[C@@H](CC(=O)O)C(=O)N[C@H](C)C(=O)N[C@@H](CC(=O)O)C(=O)NCC(=O)N[C@H](CO)C(=O)N[C@@H]([C@H](C)CC(=O)O)C(=O)N[C@@H](CC(=O)c2ccccc2N)C(=O)O[C@@H]1C [Daptomycin] | 1.02
32 | CC(C)(C)C(=O)C(Oc1ccc(Cl)cc1)n1ccnc1 (stereo not given) [Climbazole] | 5.42
33 | COc1ccc2cc([C@H](C)C(=O)O)ccc2c1 [Naproxen Sodium] | -0.75
34 | CCn1cc(C(=O)O)c(=O)c2cnc(N3CCNCC3)nc21 [Pipemidic acid] | 0.73
35 | Cn1cc(C(=O)[C@@H]2CCc3[nH]cnc3C2)c2ccccc21 [Ramosetron Hydrochloride] | 0.32
36 | CCOC(=O)C1=C(C)NC(C)=C(C(=O)OC)C1c1cccc(Cl)c1Cl (stereo not given) [Felodipine] | -4.09
37 | COc1cccc(CCc2ccccc2OCC(CN(C)C)OC(=O)CCC(=O)O)c1 (stereo not given) [Sarpogrelate hydrochloride] | -0.21
38 | Clc1ccc(COC(Cn2ccnc2)c2ccc(Cl)cc2Cl)cc1 (stereo not given) [Econazole nitrate] | 1.67
39 | Clc1ccc(C(Cn2ccnc2)OCc2ccsc2Cl)c(Cl)c1 (stereo not given) [Tioconazole] | 4.03
40 | Cn1c([N+](=O)[O-])cnc1COC(N)=O [Ronidazole] | -0.5
